Many of the other results were omitted from the sample, so hits are more common in it than they were.
Tgondii IFNg: T. gondii growth inhibition under IFN-gamma; Toxoplasma gondii growth in IFN-gamma-treated host cells; stronger effect = lower value; activity change, negative = inhibition, % (no concentration beside the values); 3.8% of 69,000 active; AID 1259416; in the data active = activity change below about -70%, passing the limit was not always enough;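 note: host cells are HeLa cells infected with Toxoplasma gondii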
* = called active by the depositor; ! = a repeat was not active.

SMILES | Tgondii IFNg
O=C1N(Cc2ccccn2)C(=O)C2(CCN(Cc3c(F)cccc3Cl)CC2)N1Cc1ccccc1 | -72.9*
CCCN1C(=O)CCc2cc(NC(=O)C(CC)c3ccccc3)ccc21 (centres undefined) | -81.6*
CC(=O)N1CCC2(CC1)OC(=O)C(C)=C2C(=O)N1CCN(C(=O)c2ccco2)CC1 | 27.0
COc1ccc(OC)c(CNc2nc(-c3nnc(-c4ccc(C)cc4)o3)nc3ccccc23)c1 | -42.4
CNc1ncccc1CN(Cc1ccc(OC)cc1OC)CC1CCCO1 (centres undefined) | -13.3
Cc1ccc(NC(=O)Cn2ncc3c(N4CCN(c5ccccn5)CC4)ncnc32)cc1 | 98.8
COc1ccc(-c2ccccc2OC(C)C(N)=O)cn1 (centres undefined) | 2.3
O=S(=O)(Nc1cc(Sc2ncn[nH]2)c(O)c2ccccc12)c1cccs1 | -98.3*
O=C(Nc1cccc(Cn2cncn2)c1)c1cc(-c2ccccn2)nc2ccccc12 | -28.6
O=C(Cn1ncc2c(N3CCCCCC3)ncnc21)NCc1cc(F)cc(F)c1 | 57.9
COCC(=O)N1CCC2(CC1)CC(OCC1CCOCC1)CO2 (centres undefined) | 6.3
COCc1cnc2n1CCN(C(=O)c1cnc(C)cn1)C2C (centres undefined) | 60.5
C[C@@H]1CN([C@H](C)CO)C(=O)c2c(c3ccccc3n2C)-c2ccccc2CO[C@@H]1CN(C)S(=O)(=O)c1ccc([N+](=O)[O-])cc1 | -23.8
Cc1cc(=O)c2cc(Cl)ccc2s1 | 58.7
Cc1ccc(=O)n(CC(=O)N2CCCCC2c2nc(-c3ccsc3)cc(=O)[nH]2)n1 (centres undefined) | 5.6
CS(=O)(=O)CCNC(=O)CCC(=O)NC1CCCCCCC1 | 8.0
COc1ccccc1-c1cccc(C(=O)N2CCC3(CC2)CNC(=O)O3)c1 | 34.6
CCCc1cc(C(=O)N(C)Cc2nc(C)no2)cs1 | 0.3
COCc1cnc2n1CCN(C(=O)c1ccc3c(c1)OCO3)C2C (centres undefined) | -1.9
CCCCOc1ccc(CNC(=O)Cn2ncc3c(N4CCCCCC4)ncnc32)cc1 | -98.5*
NC(=O)N1CCC2O[C@@H](COCc3ccncc3)CCC21 (some centres undefined) | -1.7
COc1ccc(-c2nc(CNS(=O)(=O)c3ccc(F)cc3)c(C)o2)cc1 | 32.6
Cc1ccc(C(=O)N(C)C(C)c2nccs2)cc1N1CCNC1=O (centres undefined) | -3.9
CCC(=O)N1CCCC(C2C(=O)Nc3ccccc32)C1 (centres undefined) | 0.8
CCOC(=O)C1(CC2CC2)CCN(Cc2cnc(-c3ccc(Cl)cc3)nc2)CC1 | -0.1
SMILES | Tgondii IFNg
c1ccc(CCNc2nc(-c3nnc(-c4ccccc4)o3)nc3ccccc23)cc1 | -64.2
COc1ccc(CC(=O)N2CC[C@H]3[C@@H]2CCN3c2ncccn2)cc1 | -1.3
Cc1ccsc1[C@@H]1CCN(C(=O)Cc2cn3ccsc3n2)C[C@H]1O | 7.7
CC(C)CN(Cc1ccsc1)C(=O)CCN1CCCCCC1=O | -1.0
O=C(Cn1ncc2c(N3CCCCCC3)ncnc21)NCc1ccc(F)cc1F | -92.7*
CN(C)CCN1C[C@@H]2CN(C(=O)C3CCOC3)C[C@H]2C1=O (some centres undefined) | 88.7
O=C(NC(=O)c1sc2ccccc2c1Cl)c1ccccc1O | -107.3*
COc1cccc(N2CC3(CCN(C(=O)C4(C#N)CC4)C3)CC2=O)c1 (centres undefined) | -3.0
Cn1c(C(=O)NCc2cccc(F)c2)nc2c1CCN(S(C)(=O)=O)C2 | -8.8
COc1ccccc1-c1cccc(-c2nc(C(=O)NCc3ccncc3)cc3c2[C@H](CCO)N([S@@](=O)C(C)(C)C)C3)c1 | -1.9
CCOCC(C)(C)NC(=O)CC(=O)Nc1cc(C)cc(C)c1 | 4.2
COc1ccc(C(=O)N2CCC3(CC2)NC(=O)c2cc(Cl)ccc2N3C)cc1OC | 13.7
CCCOc1ccc(-c2noc(-c3c(O)c4cc(Cl)ccc4[nH]c3=O)n2)cc1 | 30.0
Cc1cc(C)cc(Sc2ccc3nnc(-c4ccccc4)n3n2)c1 | -81.7*
COc1ccc(CN2CCC3(CC(Nc4ncc(F)cn4)CO3)C2)cc1 (centres undefined) | -4.5
CCc1nccc(CN2CCCC(c3nn(C)c(=O)n3CC)C2)n1 (centres undefined) | 2.7
COCC(=O)N1C[C@@H](C)[C@H](OC)CN(C)C(=O)c2ccc(NC(=O)c3ccc(-c4ccccc4)cc3)cc2OC[C@H]1C | -102.9*
CC(C)(C(N)=O)c1ccc(-c2cc(N)nc3[nH]ccc23)cc1 | 19.1
CS(=O)(=O)CC(=O)N1CCC[C@]2(C[C@@H](OCC3CC3)CO2)C1 | -2.1
CN(Cc1cccnc1)C1CCN(C(=O)c2ccoc2)C(C)(C(=O)O)C1 (centres undefined) | 23.9
Clc1ccc(-n2ncc3c(NC4CCCCCCCCCCC4)ncnc32)cc1 | 10.8
Cc1ccc(S(=O)(=O)CCC(=O)NCCc2nc3ccccc3n2C)cc1C | -65.1
CC(C)NC(=O)N1Cc2cc(C(=O)NC3Cc4ccccc4C3)nc(-c3cccc(-c4cccnc4)c3)c2[C@H]1CCO | -57.4
CN(C)c1ccc(CC2CCNCC2)nn1 | -2.1
Cc1ccc(C(=O)CSc2nnc(-c3ccncc3)n2C)cc1 | -2.9
CCN1c2cc(C)ccc2-n2cccc2C12CCN(C(=O)c1ccc(OC)cc1)CC2 | -89.6*
Cc1ccc(-c2cn3nc(-c4ccccn4)c(-c4ccccn4)nc3n2)cc1C | 71.6
O=C(Nc1ccccc1)c1ccccc1O | -18.0
CSc1scc(-c2ccc(Cl)cc2)c1C#N | -90.9*

Bioassay records from PubChem.
